# About 200 (0.21%) of roughly 96,000 compounds were called active. The sample holds actives, similar compounds and a random draw of the others, so the mix is not that of the screen. A number with no mark means an inactive call.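 The calls were made as follows: active = inhibition at 2 µM at or above a set limit, the screen mean plus 3 SD (cut at about 24% in these data); inactive = the rest.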
# Molecular target: Tyrosine-protein phosphatase non-receptor type 22 (Homo sapiens) (UniProt Q9Y2R2)
# Test: blockers of human LYP enzyme activity – biochemical, DiFMUP fluorescence, 2 µM, primary screen (AID 640);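 also: 0% = DMSO with enzyme and 100% = enzyme fully blocked by orthovanadate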
# Settings: recombinant LYP catalytic domain, at 2 µM, active compounds read high
# Tyrosine-protein phosphatase non-receptor type 22 (Homo sapiens), sequence (Q9Y2R2 whole entry, looked up): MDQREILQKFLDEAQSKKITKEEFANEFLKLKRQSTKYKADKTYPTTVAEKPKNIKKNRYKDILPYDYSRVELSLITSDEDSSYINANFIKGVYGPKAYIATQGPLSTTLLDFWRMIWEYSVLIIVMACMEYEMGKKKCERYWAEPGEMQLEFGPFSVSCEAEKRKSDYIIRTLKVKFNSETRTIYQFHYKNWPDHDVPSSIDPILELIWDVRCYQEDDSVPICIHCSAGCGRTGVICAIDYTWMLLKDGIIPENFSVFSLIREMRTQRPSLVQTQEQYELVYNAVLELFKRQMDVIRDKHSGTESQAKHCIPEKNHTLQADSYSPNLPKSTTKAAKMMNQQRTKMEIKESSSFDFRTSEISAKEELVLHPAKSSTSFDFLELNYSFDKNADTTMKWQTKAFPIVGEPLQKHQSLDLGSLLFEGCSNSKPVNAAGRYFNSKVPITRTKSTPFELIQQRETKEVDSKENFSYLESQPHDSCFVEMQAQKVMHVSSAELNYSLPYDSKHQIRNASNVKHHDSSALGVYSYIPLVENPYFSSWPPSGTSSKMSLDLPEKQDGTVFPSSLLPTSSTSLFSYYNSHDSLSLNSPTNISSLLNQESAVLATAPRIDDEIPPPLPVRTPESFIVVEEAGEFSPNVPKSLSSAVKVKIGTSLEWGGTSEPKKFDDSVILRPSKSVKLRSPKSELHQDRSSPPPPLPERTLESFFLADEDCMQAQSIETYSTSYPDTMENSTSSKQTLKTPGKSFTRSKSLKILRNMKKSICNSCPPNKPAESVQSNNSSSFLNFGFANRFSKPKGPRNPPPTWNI
row,SMILES,inhibition
1,N#Cc1ccccc1CN1C(=O)S/C(=C/c2cccn2-c2cccc(C(=O)O)c2)C1=O,32.6% (active)
2,O=C(/C=C/Sc1ncn[nH]1)c1ccc(Cl)cc1,-5.9%
3,COc1ccc(CN2CCn3ncc(C(=O)Nc4ccc(Cl)cc4Cl)c3C2=O)cc1,-3.3%
4,COc1ccc(Oc2c(Cl)cnn(-c3ccccc3)c2=O)cc1,-10.1%
5,COc1ccc(CNCCCO)cc1OC,2.8%
6,Cc1csc2ncc(C(=O)N(Cc3ccccc3)c3ccccn3)c(=O)n12,-3.8%
7,CC(C)(C)NC(=O)CN(Cc1cccs1)C(=O)CNS(=O)(=O)c1ccccc1,-1.7%
8,COc1ccc(S(=O)(=O)NCc2ccc(C(=O)N(C)Cc3ccco3)cc2)cc1,-6%
9,Cc1ccc(-c2nc3ccccc3[nH]2)cc1NC(=O)c1sc2ccccc2c1Cl,24.6% (active)
10,COC(=O)c1nc2ccccc2s1,-12%
11,COc1ccc(-c2noc(CSc3ccc(C)cc3)n2)cc1,6.7%
12,C=CCN1C(=O)C(Cc2cccc(Cl)c2)S/C1=N/N=C/c1ccco1 (stereo not given),8.9%
13,Cc1cccc(NC(=O)N(Cc2cc3cc(C)cc(C)c3[nH]c2=O)CC2COCCO2)c1 (stereo not given),2.6%
14,CCCCNC(=O)C1(c2ccc(OC)cc2)CCOCC1,6.4%
15,Cc1ccc(NC(=O)CSCC(=O)N2CCOCC2)cc1,-3.1%
16,O=C(c1cccc2ccccc12)N1CCN(c2ccccc2F)CC1,-10.2%
17,Cc1ccc(-c2nc3ccccc3[nH]2)cc1N,0.9%
18,Cc1ccc(CN(C(=O)c2sc3ccccc3c2Cl)C2CCS(=O)(=O)C2)cc1 (stereo not given),3.5%
19,Cc1ccccc1C(=O)N1CCC(C(=O)Nc2ccc(S(=O)(=O)N(C)C(C)C)cc2)CC1,3.5%
20,O=C1CSC(c2ccc(Cl)cc2)N1 (stereo not given),-5.4%
21,O=S(=O)(NN=C1CCCCCCC1)c1ccc(Br)cc1,6.1%
22,c1ccc(-c2noc(-c3cccs3)n2)nc1,7.6%
23,Cc1nc2cc(NC(=O)NCc3ccccc3)ccc2o1,-5.6%
24,Cc1noc(COc2ccccc2OCc2onc(C)c2Cl)c1Cl,-6.2%
25,CCOC(=O)C1=C(CSc2nnnn2C)N(C)C(=O)NC1c1ccccc1 (stereo not given),6.4%

row,SMILES,inhibition
1,CCCn1c(C(Cc2ccccc2)NC(=O)COC)nc2ccccc21 (stereo not given),-7.4%
2,CCC(C)NC(=O)CSC1=Nc2ccccc2C2=NC(CCC(=O)NCc3ccco3)C(=O)N12 (stereo not given),6.7%
3,O=[N+]([O-])c1ccc(N2CCN(S(=O)(=O)c3ccc4ccccc4c3)CC2)cc1NCc1ccco1,4.1%
4,Cc1ccc(-n2c(C)cc(/C=N/Nc3ccc([N+](=O)[O-])cn3)c2C)c(C)c1,11.5%
5,CCOC(=O)C1=C(C)NC(SC)=NC1c1ccccc1 (stereo not given),-0.6%
6,COc1ccc(/C(O)=C2/C(=O)C(=O)N(CC3CCCO3)C2c2ccc(OC)c(OC)c2)cc1 (stereo not given),-1.4%
7,Cc1nc(NC(=O)CN(C)S(=O)(=O)c2ccc(Cl)cc2)sc1C,6.8%
8,O=C(CN1CCN(S(=O)(=O)c2ccc(Cl)s2)CC1)NCc1ccc(Cl)cc1,-18.4%
9,Cc1ccc(CN2CCN(/N=C/c3ccco3)CC2)c(C)c1,6.2%
10,CC(C)OC(=O)CN1C(=O)C(=O)c2ccccc21,-2.8%
11,CN(C)c1nc(N)nc(CSc2ccccn2)n1,-6.7%
12,CCSc1nnc(NC(=O)Cc2ccccc2OC)s1,15.4%
13,COCC(=O)Nc1ccc(Br)cc1,-3.3%
14,O=C1CCCC2=C1C(c1ccccc1)n1c(s/c(=C/c3cccc(F)c3)c1=O)=N2 (stereo not given),3.1%
15,Cc1nn(C(C)CC(=O)O)c(C)c1C (stereo not given),7.9%
16,CCSc1nc(-c2ccc(OC)cc2)cc(-c2ccc(OC)cc2)c1C#N,-15.9%
17,Cc1sc2nc(SCC(N)=O)n(C)c(=O)c2c1C,-1%
18,COc1ccc(/C(O)=C2\C(=O)C(=O)N(Cc3ccco3)C2c2ccc(OC)cc2OC)cc1 (stereo not given),3%
19,Cc1ccc(Cl)cc1NC(=O)COC(=O)C1CCCCC1,-5.7%
20,c1ccc(-c2ccnc3nc(-n4cccc4)nn23)cc1,9.9%
21,COCCN(C(=O)c1ccco1)c1nnc(-c2ccc(OC)cc2)s1,10.8%
22,C=CCOc1c2ccc(C(=O)N(CC)c3ccc(OC)cc3)cc2nn1C,1.1%
23,O=C(c1ccc(CN2CCOCC2)cc1)N1CCN(c2ccccc2F)CC1,-7.2%
24,COC(=O)c1ccc(C2C(Oc3ccccc3C)C(=O)N2CCc2ccc(OC)c(OC)c2)cc1 (stereo not given),-11.5%
25,CCC(=O)Oc1cccc(C(=O)Nc2ccc(-c3nnc(-c4ccco4)o3)cc2)c1,8.1%

row,SMILES,inhibition
1,CCOCCCNC(=O)C(NC(=O)c1ccc(=O)[nH]c1)c1ccc(C)cc1 (stereo not given),3%
2,Cc1ccc(-c2cc(C(=O)NCC3CCCO3)c3ccccc3n2)o1 (stereo not given),2.7%
3,CC(C)C(NC(=O)c1ccc(Cl)cc1)C(=O)O (stereo not given),0.8%
4,O=C(c1ccc2c(c1)OCO2)N1CCN(C(=O)c2ccco2)CC1,-5%
5,Cn1c(=O)c2c(nc(N3CCOCC3)n2CCNC2=NCCC2)n(C)c1=O,-6.1%
6,COc1ccc([N+](=O)[O-])cc1C1NN=C(c2cccc3ccccc23)S1 (stereo not given),10.1%
7,O=Cc1c(N2CCN(c3cccc(Cl)c3)CC2)nc2ccccn2c1=O,-12.5%
8,CON(C)S(=O)(=O)c1ccc2c(c1)NC(=O)C1CCCN21 (stereo not given),6.3%
9,O=C(c1cccc(F)c1)N1CCN(c2ccc([N+](=O)[O-])c(N3CCCCC3)c2)CC1,8.1%
10,O=C(Oc1ccccc1)Oc1ccc2c(c1)oc(=O)c1ccccc12,-1.7%
11,CC(=O)Oc1ccc(C(C)=O)c2c1OCCO2,-11.9%
12,COCc1cc(C(C)=O)ccc1OC,7.3%
13,Cc1ccc2oc(=O)c3cnn(CC(=O)N(Cc4ccco4)C4CCCCC4)c3c2c1,3.6%
14,COc1ccccc1NC(=O)CSc1nnc(C)n1CC1CCCO1 (stereo not given),-14.6%
15,COC(=O)c1c(CCl)noc1C(=O)NC(C)C,-0.4%
16,COC(=O)C1=C(Nc2ccc(C)cc2)C=C(C)C(C(=O)OC)C1c1ccc(F)cc1 (stereo not given),-3.3%
17,CCOc1cccc(NC(=O)Cn2nc(-c3ccc4c(c3)OCCO4)ccc2=O)c1,7.6%
18,CC(C)(C)NS(=O)(=O)c1ccc(NC(=O)NC2CCCCC2)cc1,13%
19,Cn1nnnc1SCC(=O)Nc1ccccc1C(=O)NC1CC1,11.6%
20,CCOc1c2ccc(C(=O)NCc3ccc4c(c3)OCO4)cc2nn1C,-4.3%
21,CCn1nccc1C(=O)Nc1ccc(Cl)c(Cl)c1,-0.3%
22,O=C(CNC(=O)OCc1ccccc1)Oc1cc2oc(=O)cc(-c3ccccc3)c2cc1Cl,7.8%
23,CCOc1cc(C(=O)Nc2c(C)ccc3nsnc23)cc(OCC)c1OCC,-14.9%
24,CC1CCc2c(nc3ncnn3c2Nc2ccc(OC(F)(F)F)cc2)C1 (stereo not given),16.7%
25,Cc1cc2nc(SCCN3CCOCC3)[nH]c2cc1C,-1%

row,SMILES,inhibition
1,O=C(Nc1cccc(NC(=O)c2ccco2)c1)c1cnccn1,-8.1%
2,O=C1Nc2cc(Cl)c(Cl)cc2N(O)N1c1cc(Cl)cc(Cl)c1,-15.4%
3,COc1ccc(Br)cc1CN1CCN(C(=O)c2cccc(OC)c2OC)CC1,0.1%
4,COc1ccc(Cc2nnc(SCC(=O)c3cccc([N+](=O)[O-])c3)n2C)cc1,15.2%
5,O=C(ON=C1CCN(S(=O)(=O)c2ccccc2)CC1)c1ccc(Cl)cc1,-19.3%
6,Cc1ccc(S(=O)(=O)N(CC(=O)N2CCc3ccccc3C2)c2cccc(Cl)c2)cc1,4.6%
7,CCOC(=O)NNC(=O)c1ccc(Cl)cc1,-7.6%
8,CC(C)(C)C(=O)Nc1ccc(C(=O)N/N=C/c2ccccc2OC(=O)c2ccc(Cl)cc2Cl)cc1,13%
9,Cc1cc2cc3c(N)[nH]nc3nc2cc1C,-13.7%
10,O=C(Nc1ccccc1)O/N=C1\CCCCC1c1ccc([N+](=O)[O-])cc1[N+](=O)[O-] (stereo not given),-11%
11,CCC(=O)NCCc1nc2ccccc2n1CC,-1%
12,Cc1cc(=O)oc2cc(OCC3CC(c4ccccc4Cl)=NO3)ccc12 (stereo not given),0.4%
13,Cc1cc(C)c(NC(=O)CN2CCOCCOCCOCCOCC2)c(C)c1,3.4%
14,O=C(CCCN1C(=O)c2ccccc2C1=O)Oc1ccc(Cl)cc1,4.1%
15,Cc1cc([N+](=O)[O-])c(NC2CCCCC2)c([N+](=O)[O-])c1,6.5%
16,CNC(=O)c1nnc(Cc2ccc(Cl)cc2)o1,-2.1%
17,Cc1nnc(NC(=O)Nc2ccc(Cl)c(Cl)c2)s1,24.4% (active)
18,COc1cc(OC)cc(-c2cc3nc(C4CCN(C(=O)OC(C)(C)C)CC4)cc(=O)n3[nH]2)c1,-4.9%
19,COc1ccc(Nc2cc(=O)oc3ccccc23)cc1,5%
20,Cc1ccc2c(Cl)c(C(=O)NCCCn3ccnc3)sc2c1,-1.4%
21,Cc1cc(-n2nc(C)cc2C)n2nc(C)c(-c3ccccc3)c2n1,-2.6%
22,Cn1cc([N+](=O)[O-])c(C(=O)Nc2ccc3c(c2)OCCO3)n1,3.8%
23,O=C(NCc1ccco1)C1(c2ccc(Cl)cc2)CCCC1,-8.9%
24,O=C(CC(O)(C(F)(F)F)C(F)(F)F)Nc1ccc(Cl)c(Cl)c1,-2.3%
25,COc1ccc2oc(=O)c(C(=O)NCc3ccccn3)cc2c1,-1.3%

# Reference: PubChem BioAssay AID640 (Columbia University Molecular Screening Center, 2007)
